Composite z-score and z-score data for 14 compounds are collected here from PubChem BioAssay.

Experiment [1] concerns PRMT1 (protein arginine N-methyltransferase 1). The experiment in a line: small molecules binding arginine methyltransferase PRMT1 – biochemical, small-molecule microarray, 635 nm fluorescence, primary screen (AID 1088).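 Note: binding of Prmt1 protein to compounds spotted on small-molecule microarray slides.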 The note with it: higher = more signal.
Experiment [2] in a line: growth effects on S. cerevisiae YJM789 – YJM789 clinical isolate, OD600, 24 h, basal, primary screen (AID 1089).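 Note: growth of clinical yeast isolate S. cerevisiae YJM 789 seeded 1000 cells per well; test concentration not given here.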 The note with it: higher = more signal, called active from +8 up or from −8 down.
The nature of experiment [3]: S. pombe growth modifiers, basal conditions – strain 972, OD600, 24 h, no modulator, primary screen (AID 1090).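 Note: basal condition with compound alone and no growth modifier present; test concentration not given here.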 Conditions: S. pombe 972 growth, higher = more signal, called active from +8 up or from −8 down.
Experiment [4] is described as follows: budding yeast growth modifiers under rapamycin – strain BY4716, OD600, 96 h, primary screen (AID 1091). Note: test concentration not given here. Conditions: S. cerevisiae BY4716 + rapamycin, higher = more signal, called active from +8 up or from −8 down.
Experiment [5] has as its target Torsin-1A-interacting protein 2 (Homo sapiens) (UniProt Q8NFQ8). In words: small molecules binding lysate-expressed LULL1 – cell lysate, human LULL1 lysate, 635/667 nm fluorescence, primary screen (AID 1092).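 Note: probe is lysate of COS7 cells overexpressing human LULL1; score merges per-feature 667 nm fluorescence with signal-to-noise.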 The note with it: small-molecule microarray, hLULL1 lysate binding, 635 nm fluorescence; higher = more signal.
Experiment [6] is described as follows: optical density change of DRC41 E. coli – strain DRC41, OD650, 24 h, E. coli filamentation project, primary screen (AID 1093).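 Note: MC1000 strain lacking acrAB efflux and sulA so SOS filamentation is blocked; test concentration not given here.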 Conditions: E. coli DRC41 growth, higher = more signal, called active from +8 up or from −8 down.
Experiment [7] in a line: probe aLefty2 binding to arrayed compounds – biochemical, biotinylated probe, 635/667 nm fluorescence, primary screen (AID 1094).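 Note: score merges spot fluorescence near 667 nm with spot signal-to-noise ratio.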 The note with it: small-molecule microarray, higher = more signal.
Experiment [8] has as its system Noggin (protein binding on small-molecule microarray). In words: small molecules binding Noggin protein – biochemical, 635/667 nm fluorescence, primary screen (AID 1095).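 Note: score merges 667 nm feature fluorescence with signal to noise over triplicate slides.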 The note with it: 635 nm fluorescence, higher = more signal.
In experiment [9] the target is Neurogenic locus notch homolog protein 3 (Homo sapiens) (UniProt Q9UM47). The experiment in a line: small molecules binding NOTCH3 protein – biochemical, 635/667 nm fluorescence, primary screen (AID 1096). The note with it: small-molecule microarray, 635 nm fluorescence, higher = more signal.
A short description of experiment [10]: probe aEGFR binding to arrayed compounds – biochemical, biotinylated probe, 635/667 nm fluorescence, primary screen (AID 1097).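 Note: probe is a biotinylated anti-EGFR antibody binding compounds printed on slides; score combines fluorescence near 667 nm and signal to noise of each spot.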 Conditions: small-molecule microarray, higher = more signal.

The source made the active and inactive calls.

Sequence of Neurogenic locus notch homolog protein 3 (Homo sapiens) (Q9UM47 whole entry, looked up): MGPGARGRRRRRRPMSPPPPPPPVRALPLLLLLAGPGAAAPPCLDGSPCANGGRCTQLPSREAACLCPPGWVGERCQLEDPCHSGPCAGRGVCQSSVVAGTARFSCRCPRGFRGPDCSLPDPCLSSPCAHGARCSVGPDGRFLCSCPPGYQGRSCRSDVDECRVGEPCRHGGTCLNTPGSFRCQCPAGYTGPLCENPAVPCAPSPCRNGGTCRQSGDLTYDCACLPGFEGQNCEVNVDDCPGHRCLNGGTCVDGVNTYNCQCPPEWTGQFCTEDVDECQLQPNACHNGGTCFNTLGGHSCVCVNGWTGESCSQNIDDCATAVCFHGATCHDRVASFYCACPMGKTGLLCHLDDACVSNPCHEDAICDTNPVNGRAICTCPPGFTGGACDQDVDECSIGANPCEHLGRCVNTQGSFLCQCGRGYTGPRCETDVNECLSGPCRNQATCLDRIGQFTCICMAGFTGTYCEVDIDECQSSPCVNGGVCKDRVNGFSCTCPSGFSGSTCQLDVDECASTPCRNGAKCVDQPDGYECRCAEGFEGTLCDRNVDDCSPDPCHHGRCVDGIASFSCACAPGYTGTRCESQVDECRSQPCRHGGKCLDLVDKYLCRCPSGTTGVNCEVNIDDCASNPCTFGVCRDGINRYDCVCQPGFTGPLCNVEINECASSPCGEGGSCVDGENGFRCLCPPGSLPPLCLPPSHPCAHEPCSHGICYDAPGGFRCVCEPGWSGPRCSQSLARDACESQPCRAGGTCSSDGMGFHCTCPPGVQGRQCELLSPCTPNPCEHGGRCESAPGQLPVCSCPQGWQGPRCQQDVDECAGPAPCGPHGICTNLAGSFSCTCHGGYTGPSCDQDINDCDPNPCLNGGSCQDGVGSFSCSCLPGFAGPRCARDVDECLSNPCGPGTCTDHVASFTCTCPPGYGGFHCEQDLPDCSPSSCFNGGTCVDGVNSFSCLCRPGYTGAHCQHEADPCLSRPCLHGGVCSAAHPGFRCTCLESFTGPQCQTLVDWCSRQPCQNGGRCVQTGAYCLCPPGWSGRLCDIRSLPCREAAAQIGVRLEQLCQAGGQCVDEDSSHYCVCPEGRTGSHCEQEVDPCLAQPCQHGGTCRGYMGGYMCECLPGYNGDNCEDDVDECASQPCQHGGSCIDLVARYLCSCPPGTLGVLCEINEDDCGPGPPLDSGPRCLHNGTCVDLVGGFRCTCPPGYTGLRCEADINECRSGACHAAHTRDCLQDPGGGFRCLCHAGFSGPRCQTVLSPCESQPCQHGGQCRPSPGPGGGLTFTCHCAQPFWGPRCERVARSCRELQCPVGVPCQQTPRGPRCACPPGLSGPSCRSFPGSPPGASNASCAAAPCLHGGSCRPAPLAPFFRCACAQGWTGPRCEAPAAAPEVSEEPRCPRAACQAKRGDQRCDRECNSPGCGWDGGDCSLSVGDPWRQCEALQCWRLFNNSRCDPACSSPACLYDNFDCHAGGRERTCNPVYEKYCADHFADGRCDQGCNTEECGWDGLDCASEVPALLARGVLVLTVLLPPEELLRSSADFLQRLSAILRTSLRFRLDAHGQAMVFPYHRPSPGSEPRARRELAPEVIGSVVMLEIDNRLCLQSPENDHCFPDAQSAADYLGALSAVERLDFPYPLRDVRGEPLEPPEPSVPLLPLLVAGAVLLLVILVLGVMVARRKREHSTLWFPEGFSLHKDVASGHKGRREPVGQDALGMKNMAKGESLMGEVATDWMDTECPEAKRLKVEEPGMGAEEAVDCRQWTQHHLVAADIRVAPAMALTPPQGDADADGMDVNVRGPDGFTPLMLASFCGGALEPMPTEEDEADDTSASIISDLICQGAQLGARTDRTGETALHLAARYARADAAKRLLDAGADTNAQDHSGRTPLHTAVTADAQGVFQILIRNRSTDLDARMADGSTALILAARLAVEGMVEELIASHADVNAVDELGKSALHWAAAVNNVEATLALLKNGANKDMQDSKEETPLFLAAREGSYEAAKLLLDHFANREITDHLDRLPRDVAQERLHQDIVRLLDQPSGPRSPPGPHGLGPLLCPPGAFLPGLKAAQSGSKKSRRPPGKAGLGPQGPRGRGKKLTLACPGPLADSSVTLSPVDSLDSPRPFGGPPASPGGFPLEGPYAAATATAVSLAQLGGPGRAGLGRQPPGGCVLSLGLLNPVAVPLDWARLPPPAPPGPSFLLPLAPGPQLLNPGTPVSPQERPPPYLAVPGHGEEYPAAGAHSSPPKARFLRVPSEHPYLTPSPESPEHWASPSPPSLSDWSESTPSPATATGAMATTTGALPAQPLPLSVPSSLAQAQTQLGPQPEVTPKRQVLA
Sequence of Torsin-1A-interacting protein 2 (Homo sapiens) (Q8NFQ8 whole entry, looked up): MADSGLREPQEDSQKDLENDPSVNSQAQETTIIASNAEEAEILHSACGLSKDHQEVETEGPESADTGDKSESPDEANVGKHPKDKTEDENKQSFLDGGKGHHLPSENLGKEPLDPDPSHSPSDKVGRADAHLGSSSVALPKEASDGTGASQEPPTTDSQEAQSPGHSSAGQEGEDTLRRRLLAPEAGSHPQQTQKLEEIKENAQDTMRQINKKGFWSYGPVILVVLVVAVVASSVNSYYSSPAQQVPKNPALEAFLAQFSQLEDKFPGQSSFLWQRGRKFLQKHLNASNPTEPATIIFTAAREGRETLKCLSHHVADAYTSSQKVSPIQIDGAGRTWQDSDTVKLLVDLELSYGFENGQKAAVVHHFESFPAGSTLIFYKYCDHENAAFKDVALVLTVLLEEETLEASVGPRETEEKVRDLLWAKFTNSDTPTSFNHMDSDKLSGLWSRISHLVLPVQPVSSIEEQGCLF

For `C=C(CCCC)C(=O)CC[C@@H](OC(=O)c1ccccc1-c1ccccc1C(=O)O)c1cccc(OCCO)c1`, the composite z-score in [1] was 1.53; in [5] it was 0.13; in [7], -0.31; in experiment [8], 1.06; in experiment [9], 0.675; in experiment [10] it was -0.287. Also, the z-score in [2] is 0.299 (inactive); in [3], -0.694 (inactive); in [4], -0.541 (inactive); in experiment [6] it was 0.169 (inactive).

As to `C=C[C@H](COC(C)=O)NS(=O)(=O)c1ccc(Br)cc1`, the composite z-score in experiment [1] was -0.0232; in experiment [5] it was -0.0639; in [7] it was -0.0598; in [8], 0.0055; in [9] it was -0.564; in [10], -0.227. The z-score is 0.0313 (inactive) in experiment [2], -1.4 (inactive) in experiment [3], -0.124 (inactive) in experiment [4] and 0.506 (inactive) in experiment [6].

As to `C[C@H]1C2=C3C(CC[C@H]4C(OCc5ccc(F)cc5C(F)(F)F)OC[C@](C)([C@@H]34)N(C(=O)OC(C)(C)C)C2)C(CO)C1CO` (stereo not given in full), the composite z-score was 0.889 in [1]; 3.04 in experiment [5]; 0.606 in experiment [7]; -0.904 in [8]; 1.05 in [9]; 0.0149 in experiment [10]. Further, the z-score in experiment [2] is 0.24 (inactive); in [3], -3.71 (inactive); in experiment [4], 0.0345 (inactive); in experiment [6], -1.5 (inactive).

Regarding `CC1CC/C=C\[C@H]2OC34C=CCN(c5ccc6ccccc6c5)C(=O)[C@H]3N(C(CO)C(C)C)C(=O)[C@@H]4C2C(=O)O1` (stereo not given in full), the composite z-score in experiment [1] is 0.445; in experiment [5], 1.76; in [7] it was -0.0313; in [8] it was -0.0033; in experiment [9], 0.135; in experiment [10], -0.126. For the same compound, the z-score is -1.03 (inactive) in experiment [2], -1.55 (inactive) in experiment [3], -0.797 (inactive) in experiment [4] and -0.578 (inactive) in experiment [6].

`COc1cc(CO)cc(I)c1O[C@H]1C=C(C(=O)NCCO)C[C@@H](N(CC2CCCCC2)C(=O)c2ccc(C(F)(F)F)cc2)[C@@H]1O`: the composite z-score in [1] was 1.23; in experiment [5] it was 1.89; in experiment [7] it was -0.166; in experiment [8], 0.586; in [9] it was 0.937; in experiment [10], -0.0828. In addition, the z-score in [2] is 0.0635 (inactive); in experiment [3], -0.169 (inactive); in experiment [4] it was -0.0789 (inactive); in experiment [6] it was 1.78 (inactive).

For `CC(C)(C)OC(=O)CC[C@]1(C(=O)NCCN2CCOCC2)N=C(c2ccc(OCCCO)cc2)O[C@H]1c1ccccc1`, the composite z-score is 1.55 in experiment [1]; 3.23 in experiment [5]; -0.007 in experiment [7]; -0.316 in experiment [8]; -0.532 in experiment [9]; 0.34 in experiment [10]. For the same compound, the z-score was 0.681 (inactive) in [2], 0.0586 (inactive) in experiment [3], -0.23 (inactive) in experiment [4] and 0.437 (inactive) in experiment [6].

In the case of `CCCCN1CC=CC23O[C@@H]4/C=C\CCC(C)OC(=O)C4[C@H]2C(=O)N(CCCCCCO)[C@@H]3C1=O` (stereo not given in full), the composite z-score in experiment [1] was -0.969; in [5] it was 1.4; in experiment [7], -0.212; in experiment [8], -0.806; in experiment [9] it was -0.407; in [10], -0.313. Moreover, the z-score is -0.287 (inactive) in experiment [2], -0.737 (inactive) in experiment [3], 0.045 (inactive) in experiment [4] and 0.272 (inactive) in experiment [6].

As to `CC1CC/C=C\[C@H]2OC34C=CCN(CCN5CCOCC5)C(=O)[C@H]3N(CCO)C(=O)[C@@H]4C2C(=O)O1` (stereo not given in full), the composite z-score in experiment [1] is -0.623; in [5], -0.144; in experiment [7], -0.103; in experiment [8], -0.982; in [9], -0.43; in experiment [10] it was -0.196. The z-score in experiment [2] was -0.962 (inactive); in [3], 0.0701 (inactive); in [4] it was 0.005 (inactive); in experiment [6], 1.25 (inactive).

On to `CCOC(=O)C[C@H]1[C@H](OC(=O)c2ccc(C(=O)c3ccccc3)cc2)[C@@H](NC(=O)c2ccc3ccccc3c2)c2cc(OCCCO)ccc2N1C(=O)c1ccccc1`, for which the composite z-score was determined as 1.56 in experiment [1]; 2.54 in [5]; 0.0773 in experiment [7]; 0.354 in experiment [8]; 1.09 in experiment [9]; 0.116 in experiment [10]. For the same compound, the z-score in experiment [2] is -0.79 (inactive); in experiment [3], -0.681 (inactive); in experiment [4], -0.278 (inactive); in experiment [6] it was -0.551 (inactive).

On to `CC(C)c1ccc(NN2C(C(O)c3ccco3)C=CC3C(=O)N(c4ccccc4)C(=O)C32)cc1` (stereo not given), for which the composite z-score in [1] was found to be 1.57; in experiment [5], 3.27; in experiment [7], 0.0997; in experiment [8], 0.18; in [9], 1.02; in [10] it was 0.0308. Besides, the z-score in experiment [2] is 0.61 (inactive); in experiment [3], 0.431 (inactive); in experiment [4] it was -0.419 (inactive); in experiment [6], -0.577 (inactive).

On to `[N-]=[N+]=Nc1ccccc1C[C@]1(C(=O)NCc2ccccc2)N=C(c2ccc(OCCCO)cc2)O[C@H]1c1ccccc1`, for which the composite z-score in [1] stood at 1.56; in experiment [5], 3.34; in experiment [7], 0.206; in [8], 0.383; in [9] it was 1.12; in experiment [10], 0.048. For the same compound, the z-score in [2] was -0.623 (inactive); in experiment [3], 0.69 (inactive); in experiment [4] it was 17.8 (active); in experiment [6], 0.7 (inactive).

As to `COC(=O)[C@@]1(Cc2ccc(OC)cc2)[C@H]2c3cc(C(=O)N(C)C)n(CCc4c[nH]c5ccc(O)cc45)c3C[C@H]2CN1C(=O)c1ccccc1`, the composite z-score in experiment [1] is 0.56; in experiment [5], 3.36; in [7], 0.41; in [8] it was -0.0794; in experiment [9] it was 1.02; in experiment [10], 0.102. The z-score is 1.94 (inactive) in experiment [2], 0.466 (inactive) in experiment [3], 3.51 (inactive) in experiment [4] and -0.765 (inactive) in experiment [6].

Take `COCCOC(=O)N1C(=O)[C@@]2(c3ccccc31)[C@H](C(=O)N1CCN(c3ncccn3)CC1)[C@H]1C(=O)O[C@H](c3ccccc3)[C@H](c3ccccc3)N1[C@@H]2c1ccc(OCCO)cc1`: the composite z-score in experiment [1] came to 1.56; in experiment [5], 2.56; in experiment [7], 0.309; in experiment [8] it was 0.57; in experiment [9] it was 0.817; in experiment [10], 0.325. Further, the z-score is 2.53 (inactive) in experiment [2], 1.1 (inactive) in [3], 5.84 (inactive) in experiment [4] and 1.75 (inactive) in [6].

For the compound `COc1ccc(C(O)C2C=CC3C(=O)N(c4ccccc4)C(=O)C3N2Nc2ccccc2)cc1OCc1ccccc1` (stereo not given), the composite z-score in [1] is 1.57; in experiment [5], 3.53; in [7], 0.104; in experiment [8], 0.88; in [9], 1.03; in experiment [10], 0.0386. In addition, the z-score in experiment [2] was -0.177 (inactive); in experiment [3], 1.3 (inactive); in experiment [4] it was 0.25 (inactive); in experiment [6], -1.2 (inactive).
